Assay [1] can be described thus: resazurin metabolic signal in HepG2 cells – cell-based, resazurin fluorescence, 24 h, PK04 Diversity Set, profiling panel (AID 1172). Note: test concentration not given here. The settings on record: HepG2 viability, higher = more signal. On the technique in general: Resazurin is reduced to fluorescent resorufin, in cell work by metabolically active cells.
Assay [2] can be described thus: budding yeast growth changes without added modifier – OD600, strain BY4716, 24 h, basal condition, primary screen (AID 1173). As to conditions: S. cerevisiae BY4716 growth, OD600, 24 h; higher = more signal, called active from +8 up or from −8 down.
Assay [3] is described as follows: viability profiling in MM1S myeloma cells – cell-based, resazurin fluorescence, basal, 24 h, PK04 Diversity Set, profiling panel (AID 1174).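 Note: MM1S multiple myeloma cell line; test concentration not given here.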 The settings on record: higher = more signal, called active from +8 up or from −8 down.
Assay [4] addresses Dihydroorotate dehydrogenase (quinone), mitochondrial (Plasmodium falciparum (isolate 3D7)) (UniProt Q08210). Nature of the assay: inhibition of P. falciparum DHODH – biochemical, C-terminal His tag, absorbance 600 nm, primary screen (AID 1175).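 Note: recombinant parasite enzyme with a five histidine tag at its C terminus; test concentration not given here.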 The settings on record: PfDHODH enzyme, DCIP absorbance 600 nm; higher = more signal, called active from +8 up or from −8 down.
Assay [5] can be described thus: inhibition of PAO1 biofilm formation – strain PAO1, LB-PBS medium, absorbance 600 nm, primary screen (AID 1176). Note: test concentration not given here. The settings on record: P. aeruginosa PAO1 growth/biofilm, A600, 12 h; higher = more signal.
Assay [6] can be described thus: growth modulation of vineyard yeast isolate – strain RM11-1a, OD600, basal, 24 h, primary screen (AID 1177).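 Note: cultures grown under basal conditions with no added stressor; test concentration not given here.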 The settings on record: S. cerevisiae RM11-1a growth, OD600, 24 h; higher = more signal, called active from +8 up or from −8 down.
Assay [7] can be described thus: growth of efflux-deficient E. coli DRC39 – strain DRC39, OD650, 24 h, E. coli filamentation inducers, primary screen (AID 1178).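 Note: growth measured as culture turbidity by optical density at 650 nm; test concentration not given here.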 As to conditions: E. coli DRC39 acrAB, higher = more signal, called active from +8 up or from −8 down.
Assay [8] is described as follows: growth of efflux-deficient E. coli DRC39 – strain DRC39, OD650, 48 h, E. coli filamentation inducers, primary screen (AID 1179).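 Note: screen aims at cell division blockers that make cells filament.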 As to conditions: E. coli DRC39 delta-acrAB growth, higher = more signal, called active from +8 up or from −8 down.
Assay [9] can be described thus: viability profiling in RPMI8226 myeloma cells – cell-based, resazurin fluorescence, basal, 24 h, PK04 Diversity Set, profiling panel (AID 1180).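 Note: RPMI8826 multiple myeloma cell line at 5000 cells per well; test concentration not given here.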 As to conditions: higher = more signal.
Assay [10] has as its target E3 ubiquitin-protein ligase XIAP (Homo sapiens) (UniProt P98170). Nature of the assay: small molecules binding XIAP protein – biophysical, small-molecule microarray, fluorescence 635 nm, primary screen (AID 1181).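 Note: score merges 667 nm emission and signal to noise over triplicate slides.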 As to conditions: higher = more signal.

This passage reports z-score and composite z-score results from PubChem BioAssay.

Active and inactive are the calls of the source. Unless noted, the rule behind the calls is not given here.

Chain of E3 ubiquitin-protein ligase XIAP (Homo sapiens) (P98170 whole entry, looked up): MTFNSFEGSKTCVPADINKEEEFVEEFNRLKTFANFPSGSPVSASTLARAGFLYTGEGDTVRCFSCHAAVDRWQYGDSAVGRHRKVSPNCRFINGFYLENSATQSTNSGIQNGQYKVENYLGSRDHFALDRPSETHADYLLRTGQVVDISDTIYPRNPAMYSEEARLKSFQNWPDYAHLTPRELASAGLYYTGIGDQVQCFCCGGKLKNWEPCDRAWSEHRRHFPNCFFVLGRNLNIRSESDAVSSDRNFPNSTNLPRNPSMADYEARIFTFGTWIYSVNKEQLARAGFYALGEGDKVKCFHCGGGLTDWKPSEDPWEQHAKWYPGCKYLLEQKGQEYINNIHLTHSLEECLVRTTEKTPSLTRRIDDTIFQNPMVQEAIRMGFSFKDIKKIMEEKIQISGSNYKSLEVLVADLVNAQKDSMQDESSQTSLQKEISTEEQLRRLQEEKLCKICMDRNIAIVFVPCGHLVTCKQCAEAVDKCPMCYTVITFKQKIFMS
Chain of Dihydroorotate dehydrogenase (quinone), mitochondrial (Plasmodium falciparum (isolate 3D7)) (Q08210 whole entry, looked up): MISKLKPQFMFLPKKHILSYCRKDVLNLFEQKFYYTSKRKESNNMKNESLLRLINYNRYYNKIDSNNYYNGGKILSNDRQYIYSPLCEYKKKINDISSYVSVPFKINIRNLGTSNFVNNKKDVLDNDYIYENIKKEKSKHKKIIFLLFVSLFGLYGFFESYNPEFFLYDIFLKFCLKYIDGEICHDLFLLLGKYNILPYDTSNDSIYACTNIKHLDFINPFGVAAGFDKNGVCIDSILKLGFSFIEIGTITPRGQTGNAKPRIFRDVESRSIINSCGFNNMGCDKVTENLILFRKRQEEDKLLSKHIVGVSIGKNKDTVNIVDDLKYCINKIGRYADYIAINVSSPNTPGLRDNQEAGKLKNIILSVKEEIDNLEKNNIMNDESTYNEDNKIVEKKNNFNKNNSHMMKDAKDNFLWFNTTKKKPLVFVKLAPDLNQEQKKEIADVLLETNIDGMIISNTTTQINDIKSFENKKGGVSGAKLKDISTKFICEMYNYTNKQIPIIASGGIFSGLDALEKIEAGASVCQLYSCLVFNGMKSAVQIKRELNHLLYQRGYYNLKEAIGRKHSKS

For `COC(=O)[C@@]1(Cc2ccccc2)[C@H]2c3cc(C(=O)N4CCCC4)n(CC4CC4)c3C[C@H]2CN1C(=O)c1ccccc1`, the z-score in [1] is -1.34; in assay [2] it was 1.38 (inactive); in assay [3], -1.75 (inactive); in assay [5], 0.936 (inactive); in [6], 1.25 (inactive); in assay [7] it was -0.889 (inactive). The values for the z-score in assay [8] and in assay [9] were -1.44 (inactive) and -2.27, respectively. The composite z-score is -0.0475 (inactive) in [4] and 0.637 in [10].

In the case of `CCCC[C@@H]1C[C@H]1[C@@H](NC(=O)c1ccco1)c1ccc(Cl)cc1`, the z-score is -0.653 in assay [1]; 1.44 (inactive) in [2]; 0.134 (inactive) in assay [3]; 0.343 (inactive) in assay [5]; 0.657 (inactive) in [6]; -0.181 (inactive) in assay [7]. Further, the z-score is 0.16 (inactive) in [8] and -0.0142 in assay [9]. Further, the composite z-score in assay [4] was -0.284 (inactive); in assay [10], -0.124.

With `O=C(NCc1ccccc1)[C@@H]1c2ccccc2C(=O)N(CC23CC4CC(CC(C4)C2)C3)[C@H]1c1ccc(CO)cc1`, the z-score was -0.511 in assay [1]; -0.092 (inactive) in assay [2]; -1.12 (inactive) in [3]; -0.245 (inactive) in assay [5]; 0.0739 (inactive) in assay [6]; -0.142 (inactive) in assay [7]. In addition, the z-score is -0.179 (inactive) in assay [8] and -0.195 in assay [9]. Besides, the figures for the composite z-score in assay [4] and in assay [10] were -0.139 (inactive) and 0.0623, respectively.

For `COc1cc2c(cc1OC)CN(C(=O)[C@@H]1[C@H]3C(=O)O[C@H](c4ccccc4)[C@H](c4ccccc4)N3[C@H](c3ccc(O)cc3)[C@@]13C(=O)Nc1ccc(C#CC4(O)CCCCCC4)cc13)CC2`, the z-score in [1] is 0.396; in [2], -0.313 (inactive); in [3], 0.323 (inactive); in [5], 0.958 (inactive); in assay [6], 0.525 (inactive); in assay [7], 0.241 (inactive). Also, the z-score was 0.475 (inactive) in assay [8] and 0.777 in assay [9]. Also, the composite z-score in assay [4] is -0.495 (inactive); in [10] it was -0.0559.

For the compound `[N-]=[N+]=Nc1ccccc1C[C@]1(C(N)=O)N=C(c2ccc(OCCCO)cc2)O[C@H]1c1ccccc1`, the z-score is 0.329 in assay [1]; -0.936 (inactive) in assay [2]; -1.02 (inactive) in assay [3]; 1.16 (inactive) in assay [5]; 1.33 (inactive) in assay [6]; 0.0314 (inactive) in assay [7]. Besides, the values for the z-score in assay [8] and in assay [9] were -0.665 (inactive) and -1.03, respectively. In addition, the composite z-score in assay [4] is 0.667 (inactive); in assay [10] it was -0.108.

Consider `CN(C)CCCNC(=O)[C@@]1(c2ccc([N+](=O)[O-])cc2)CC(=O)N(C2CCCCC2)[C@@H]1c1ccc(CO)cc1I`, for which the z-score in [1] was -6.5; in assay [2], -11.7 (active); in [3] it was -9.1 (active); in [5], 0.0714 (inactive); in assay [6], 0.344 (inactive); in assay [7], 0.725 (inactive). Moreover, the z-score in [8] is -1.28 (inactive); in assay [9], -6.61. In addition, the results for the composite z-score in [4] and in assay [10] were -1.19 (inactive) and 0.125, respectively.

Turning to `CC1CC/C=C\[C@H]2OC34C=CCN(c5ccc(Cl)cc5)C(=O)[C@H]3N(CCO)C(=O)[C@]4(C)C2C(=O)O1` (stereo not given in full), the z-score in [1] was -0.349; in assay [2], -0.152 (inactive); in assay [3] it was -1.13 (inactive); in assay [5], 0.0962 (inactive); in [6], -0.245 (inactive); in assay [7] it was -0.135 (inactive). Further, the results for the z-score in assay [8] and in assay [9] were -0.672 (inactive) and 0.102, respectively. In addition, the composite z-score in assay [4] is -0.0582 (inactive); in [10], -0.0785.

Regarding `C#CCN(Cc1ccccc1Br)C(/C=C/c1ccccc1)CO` (stereo not given), the z-score in assay [1] was -0.54; in [2], -6.66 (inactive); in assay [3], 0.862 (inactive); in assay [5] it was -0.365 (inactive); in assay [6], -1.26 (inactive); in assay [7], 1.1 (inactive). The z-score was -0.494 (inactive) in [8] and -0.166 in assay [9]. Besides, the composite z-score in [4] was 0.34 (inactive); in assay [10] it was 0.147.

Take `CC(C)(C)OC(=O)CC[C@]12N=C(c3ccc(OCCCO)cc3)O[C@H]1c1ccccc1N(CCS(=O)(=O)c1ccccc1)C2=O`: the z-score in assay [1] was 0.0763; in assay [2], 0.688 (inactive); in assay [3], -3.32 (inactive); in assay [5], 2.21 (inactive); in [6], 1.84 (inactive); in [7], 0.908 (inactive). Moreover, the z-score was 0.0504 (inactive) in assay [8] and -1.19 in assay [9]. The composite z-score in [4] is 0.017 (inactive); in assay [10], 0.0761.

Turning to `[N-]=[N+]=NCc1ccccc1C[C@]1(C(=O)NCC(O)CO)N=C(c2ccc(OCCCO)cc2)O[C@H]1c1ccccc1` (stereo not given in full), the z-score was -0.237 in assay [1]; -1.16 (inactive) in assay [2]; -0.525 (inactive) in assay [3]; 0.826 (inactive) in assay [5]; 0.125 (inactive) in [6]; -0.376 (inactive) in assay [7]. In addition, the z-score in assay [8] was -0.193 (inactive); in [9] it was -0.977. In addition, the composite z-score in assay [4] is 0.105 (inactive); in [10], 0.035.

As to `[N-]=[N+]=NCc1ccccc1C[C@]1(C(=O)N2CCOCC2)N=C(c2ccc(OCCCO)cc2)O[C@H]1c1ccccc1N=[N+]=[N-]`, the z-score in assay [1] was 0.168; in [2], -1.05 (inactive); in assay [3], -1.21 (inactive); in assay [5], -0.357 (inactive); in assay [6] it was -0.405 (inactive); in [7] it was 1.14 (inactive). The values for the z-score in assay [8] and in assay [9] were 0.957 (inactive) and -1.61, respectively. The composite z-score was 0.152 (inactive) in [4] and -0.113 in assay [10].

As to `[N-]=[N+]=Nc1ccccc1C[C@@]1(C(=O)NCCN2CCOCC2)N=C(c2ccc(OCCCO)cc2)O[C@@H]1c1ccccc1`, the z-score in assay [1] was -0.139; in assay [2], -4.41 (inactive); in assay [3], -0.599 (inactive); in [5], -0.347 (inactive); in [6], -0.0653 (inactive); in assay [7] it was 0.655 (inactive). The z-score was 0.745 (inactive) in assay [8] and -0.125 in assay [9]. Also, the figures for the composite z-score in assay [4] and in assay [10] were 0.842 (inactive) and 0.0831, respectively.

Take `CC(CO)N1C(=O)[C@@H]2C3C(=O)OCCC/C=C\[C@H]3OC23C=CCN(c2ccc4ccccc4c2)C(=O)[C@@H]13` (stereo not given in full): the z-score was -0.757 in [1]; -0.55 (inactive) in [2]; -0.208 (inactive) in assay [3]; -0.456 (inactive) in assay [5]; 0.179 (inactive) in [6]; 0.162 (inactive) in [7]. For the same compound, the z-score is 0.703 (inactive) in assay [8] and -0.0216 in assay [9]. Moreover, the composite z-score in assay [4] was 0.575 (inactive); in assay [10], -0.0989.
